We go through 23 sequences from the OligoGym collection.
Further: reference of the scale not given here.

The first assay addresses LUC7L2. The assay is described as follows: pooled miR-30 sensor sort-seq; sequence = guide strand. As to conditions: shRNA.
In turn, TAATCTCTTCTTGAGTTTCTGC registered a sensor-assay potency score (higher = more potent) of -0.17.
Still for that read-out and setting: with TACTTCATCCATTACTTTCTGG the figure was -0.257.
TTGCATACTCTGTCATCACTGA came in with a sensor-assay potency score (higher = more potent) of 0.248.
On the same count and under the same terms, with TTGAGAAGGTGACTCTTGCATA the figure was -0.354.
Still for that read-out and setting: under TGTCTCTGTCACATGATGCTAA stands -0.366; under TTTGCTGCTACTTCAGCACTAA, -0.0299.
Same read-out and setting: under TTGGATCGTTCTCTGCTCCTAT stands 0.469; under TTAACTCATGAACACGTTCTGC, -0.686; under TTTGGATCGAGTTCTCCTCTTG, -0.398.
The sequence TAGAACATCCTGAACATAGCAA returned a sensor-assay potency score (higher = more potent) of 0.289.
Same read-out and setting: with TCTCTTGAACTCCTGTCTCTGT the figure was -0.457.

For a further assay, the target named is LY6K. Described as above. The note with it: shRNA.
In the case of TTGAACACTGATGAGTTGATAG, the sensor-assay potency score (higher = more potent) was -0.979.
AAACATGACACCACACTCTATT returned a sensor-assay potency score (higher = more potent) of -0.883.
Sequence TCTCCATCGCTGCACAACCAGC showed a sensor-assay potency score (higher = more potent) of -1.92.
Same read-out and setting: under TCTATTGTCACCCTCGTCCGTT stands -0.102; under AATTTTACAACACTTGAGGTAA, -0.3; under TCTCTCACAAACATGACACCAC, 0.0962.
Same read-out and setting: under TTTCTCTCTCACAAACATGACA stands -1.23.
Same read-out and setting: under TAATGCAACAGGTGACAACGGT stands -0.099; under TCTTTGAACACTGATGAGTTGA, -0.353; under TAGCGAATTTTACAACACTTGA, -0.625.
TTGGCGTCTGTCCACACCCGCG showed a sensor-assay potency score (higher = more potent) of -1.54.
Same read-out and setting: with TATTCTTTGAACACTGATGAGT the figure was -0.623.
